# According to the supplement of paper PMC8728848:
# Shown is part of a subset that was picked to be rich in the strongest signals.
# Assays:
# Test in all cases: glycan array binding signal (z-score within array); higher = stronger binding
# Settings in all cases: glycan notation: IUPAC condensed, linker removed
# [1] = molecular target: Fuc(a1-2)Gal(b1-3)GalNAc(a1-3)[Fuc(a1-2)]Gal(b1-4)GlcNAc
# How it was run: (§1)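 Arrays were curated from the Consortium for Functional Glycomics database, 3228 in total, and kept only where the protein sequence was available. Binding is expressed as a within-array Z-score. This score was averaged across arrays of the same protein sequence at different concentrations or buffers and across linkers, and negative values can be read as non-binding.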
# [2] = molecular target: Fuc(a1-2)Gal(b1-3)GlcNAc(b1-3)Gal(b1-4)Glc
# How it was run: as §1
# [3] = molecular target: Fuc(a1-2)Gal(b1-3)GlcNAc(b1-3)[Fuc(a1-3)[Gal(b1-4)]GlcNAc(b1-6)]Gal(b1-4)Glc
# How it was run: as §1
# [4] = molecular target: Fuc(a1-2)Gal(b1-4)[Fuc(a1-3)]GlcNAc(b1-3)Gal(b1-4)[Fuc(a1-3)]GlcNAc(b1-3)Gal(b1-4)[Fuc(a1-3)]GlcNAc
# How it was run: as §1
# [5] = molecular target: Fuc(a1-2)[Gal(a1-3)]Gal(b1-4)GlcNAc(b1-2)Man(a1-3)[Fuc(a1-2)[Gal(a1-3)]Gal(b1-4)GlcNAc(b1-2)Man(a1-6)]Man(b1-4)GlcNAc(b1-4)GlcNAc
# How it was run: as §1
# [6] = molecular target: Fuc(a1-2)[Gal(a1-3)]Gal(b1-4)[Fuc(a1-3)]GlcNAc
# How it was run: as §1
# [7] = molecular target: Fuc(a1-2)[GalNAc(a1-3)]Gal(b1-4)[Fuc(a1-3)]GlcNAc
# How it was run: as §1
# [8] = molecular target: Fuc(a1-3)[Gal(b1-4)]GlcNAc(b1-4)Gal(b1-4)[Fuc(a1-3)]GlcNAc
# How it was run: as §1
# [9] = molecular target: Fuc(a1-3)[Gal(b1-4)]GlcNAc(b1-6)[Gal(b1-3)GlcNAc(b1-3)]Gal(b1-4)Glc
# How it was run: as §1
# [10] = molecular target: Fuc(a1-3)[GalNAc(b1-4)]GlcNAc
# How it was run: as §1
# Fuc(a1-4)GlcNAc = molecular target: Fuc(a1-4)GlcNAc
# How it was run: as §1
# Gal(b1-4)Glc6S = molecular target: Gal(b1-4)Glc6S
# How it was run: as §1
# [11] = molecular target: Gal(b1-4)GlcNAc(b1-2)Man(a1-3)[Gal(b1-4)GlcNAc(b1-2)Man(a1-6)]Man(b1-4)GlcNAc(b1-4)GlcNAc
# How it was run: as §1
# [12] = molecular target: Gal(b1-4)GlcNAc(b1-2)Man(a1-6)Man(b1-4)GlcNAc(b1-4)GlcNAc
# How it was run: as §1
# [13] = molecular target: Gal(b1-4)GlcNAc(b1-3)[Gal(b1-4)GlcNAc(b1-6)]GalNAc
# How it was run: as §1
# [14] = molecular target: Gal(b1-4)GlcNAc(b1-6)GalNAc
# How it was run: as §1
# [15] = molecular target: Gal3S(b1-3)[Fuc(a1-4)]GlcNAc
# How it was run: as §1
# [16] = molecular target: GalNAc(b1-3)Gal(a1-4)Gal(b1-4)GlcNAc
# How it was run: as §1
# Glc(b1-4)Glc = molecular target: Glc(b1-4)Glc
# How it was run: as §1
# [17] = molecular target: GlcNAc(b1-3)Gal(b1-4)GlcNAc
# How it was run: as §1
# [18] = molecular target: GlcNAc(b1-3)[GlcNAc(b1-6)]GalNAc
# How it was run: as §1
# [19] = molecular target: GlcNAc(b1-4)Gal(b1-4)GlcNAc
# How it was run: as §1
# [20] = molecular target: GlcNAc(b1-4)[GlcNAc(b1-6)]GalNAc
# How it was run: as §1
# Kdn(a2-6)Gal(b1-4)GlcNAc = molecular target: Kdn(a2-6)Gal(b1-4)GlcNAc
# How it was run: as §1
# [21] = molecular target: Man(a1-2)Man(a1-2)Man(a1-3)Man
# How it was run: as §1
# [22] = molecular target: Man(a1-2)Man(a1-2)Man(a1-6)[Man(a1-3)]Man
# How it was run: as §1
# Man(a1-2)Man(a1-3)Man = molecular target: Man(a1-2)Man(a1-3)Man
# How it was run: as §1
# [23] = molecular target: Man(a1-2)Man(a1-3)[Man(a1-2)Man(a1-6)]Man
# How it was run: as §1
# [24] = molecular target: Man(a1-2)Man(a1-3)[Man(a1-2)Man(a1-6)]Man(a1-6)[Man(a1-2)Man(a1-2)Man(a1-3)]Man
# How it was run: as §1
# [25] = molecular target: Man(a1-2)Man(a1-6)[Man(a1-3)]Man(a1-6)[Man(a1-2)Man(a1-2)Man(a1-3)]Man
# How it was run: as §1
# [26] = molecular target: Man(a1-2)Man(a1-6)[Man(a1-3)]Man(a1-6)[Man(a1-2)Man(a1-2)Man(a1-3)]Man(b1-4)GlcNAc(b1-4)GlcNAc
# How it was run: as §1
# Man(a1-6)Man = molecular target: Man(a1-6)Man
# How it was run: as §1
# Man(b1-4)GlcNAc = molecular target: Man(b1-4)GlcNAc
# How it was run: as §1
# Neu5Ac(a2-3)Gal = molecular target: Neu5Ac(a2-3)Gal
# How it was run: as §1
# [27] = molecular target: Neu5Ac(a2-3)Gal(b1-3)GalNAc(b1-4)[Neu5Ac(a2-3)]Gal(b1-4)Glc
# How it was run: as §1
# [28] = molecular target: Neu5Ac(a2-3)Gal(b1-3)GlcNAc(b1-3)Gal(b1-4)GlcNAc
# How it was run: as §1
# [29] = molecular target: Neu5Ac(a2-3)Gal(b1-3)GlcNAc(b1-3)GalNAc
# How it was run: as §1
# [30] = molecular target: Neu5Ac(a2-3)Gal(b1-4)GlcNAc(b1-3)Gal(b1-4)[Fuc(a1-3)]GlcNAc
# How it was run: as §1
# [31] = molecular target: Neu5Ac(a2-3)Gal(b1-4)[Fuc(a1-3)]GlcNAc(b1-3)Gal(b1-4)[Fuc(a1-3)]GlcNAc(b1-3)Gal(b1-4)[Fuc(a1-3)]GlcNAc
# How it was run: as §1
# Neu5Ac(a2-6)Gal = molecular target: Neu5Ac(a2-6)Gal
# How it was run: as §1
# [32] = molecular target: Neu5Ac(a2-6)Gal(b1-4)GlcNAc(b1-3)GalNAc
# How it was run: as §1
# Neu5Ac(a2-6)GalNAc = molecular target: Neu5Ac(a2-6)GalNAc
# How it was run: as §1
# [33] = molecular target: Neu5Ac(a2-8)Neu5Ac(a2-3)Gal(b1-4)Glc
# How it was run: as §1
binder,measurement,setting,value
"CTLY 1 (Homo sapiens), Q6ZS10 (protein) AITCPEGWLPFEGKCYYFSPSTKSWDEARMFCQENYSHLVIINSFAEHNFVAKAHGSPRVYWLGLNDRAQEGDWRWLDGSPVTLSFWEPEEPNNIHDEDCATMNKGGTWNDLSCYKTTYWICERKGLNDIFEAQKIEWHE",glycan array binding signal (z-score),[1],-0.207
same,glycan array binding signal (z-score),[2],-0.241
same,glycan array binding signal (z-score),[3],-0.239
same,glycan array binding signal (z-score),[4],4.81
same,glycan array binding signal (z-score),[5],-0.174
same,glycan array binding signal (z-score),[6],-0.207
same,glycan array binding signal (z-score),[7],5.5
same,glycan array binding signal (z-score),[8],0.526
same,glycan array binding signal (z-score),[9],-0.219
same,glycan array binding signal (z-score),[10],-0.188
same,glycan array binding signal (z-score),Fuc(a1-4)GlcNAc,-0.24
same,glycan array binding signal (z-score),Gal(b1-4)Glc6S,-0.248
same,glycan array binding signal (z-score),[11],-0.242
same,glycan array binding signal (z-score),[12],-0.226
same,glycan array binding signal (z-score),[13],-0.246
same,glycan array binding signal (z-score),[14],-0.23
same,glycan array binding signal (z-score),[15],1.29
same,glycan array binding signal (z-score),[16],-0.243
same,glycan array binding signal (z-score),Glc(b1-4)Glc,-0.243
same,glycan array binding signal (z-score),[17],-0.237
same,glycan array binding signal (z-score),[18],-0.066
same,glycan array binding signal (z-score),[19],-0.212
same,glycan array binding signal (z-score),[20],0.086
same,glycan array binding signal (z-score),Kdn(a2-6)Gal(b1-4)GlcNAc,-0.232
same,glycan array binding signal (z-score),[21],6.07
same,glycan array binding signal (z-score),[22],10.1
same,glycan array binding signal (z-score),Man(a1-2)Man(a1-3)Man,1.1
same,glycan array binding signal (z-score),[23],4.5
same,glycan array binding signal (z-score),[24],8.68
same,glycan array binding signal (z-score),[25],4.81
same,glycan array binding signal (z-score),[26],0.475
same,glycan array binding signal (z-score),Man(a1-6)Man,-0.228
same,glycan array binding signal (z-score),Man(b1-4)GlcNAc,-0.239
same,glycan array binding signal (z-score),Neu5Ac(a2-3)Gal,-0.238
same,glycan array binding signal (z-score),[27],-0.231
same,glycan array binding signal (z-score),[28],-0.235
same,glycan array binding signal (z-score),[29],-0.237
same,glycan array binding signal (z-score),[30],-0.238
same,glycan array binding signal (z-score),[31],1.04
same,glycan array binding signal (z-score),Neu5Ac(a2-6)Gal,-0.253
same,glycan array binding signal (z-score),[32],-0.235
same,glycan array binding signal (z-score),Neu5Ac(a2-6)GalNAc,-0.248
same,glycan array binding signal (z-score),[33],-0.252
